The values that follow come from PubChem BioAssay (NCI).

SMILES strings stand for the structures. About 83,000 compounds went through this panel and 20% of them were active in at least one assay; those are over-represented in the sample as a whole.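 Negative percent growth values reflect cell death: -40 means 40% of the cells present at the start died, and -100 means all died.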 Unmarked numbers belong to inactive results. Active and inactive are the calls of the source. The calls were made as follows: active = growth percent below 10; inactive = the rest.

Among the test systems are HCT-15 colon; HT29 colon; SNB-75 CNS; SNB-19 CNS; U251 CNS; PC-3 prostate; SK-MEL-5 melanoma; UACC-62 melanoma; LOX IMVI melanoma; SK-MEL-28 melanoma; SK-MEL-2 melanoma; EKVX NSCLC; SN12C renal; UO-31 renal; TK-10 renal; ACHN renal; CAKI-1 renal; CCRF-CEM leukemia; MOLT-4 leukemia.
Assay in all cases: NCI-60 one-dose screen, 48 h (100 = growth as untreated, 0 = no growth, -100 = all killed)
Conditions in all cases: 10 µM unless noted

On to `CCOC(=O)CSc1nc2ccccc2c(=O)n1Cc1ccc(S(N)(=O)=O)cc1`, for which the growth with HCT-15 colon is 100%; in the assay with HT29 colon, 105%; with SNB-75 CNS it was 85.8%; in the assay with SNB-19 CNS it was 99.2%; in the assay on U251 CNS, 97.5%; with PC-3 prostate it was 91.7%. The growth was 100% in the assay with SK-MEL-5 melanoma; 94.4% with UACC-62 melanoma; 95.9% in the assay on LOX IMVI melanoma; 104% with SK-MEL-28 melanoma; 111% in the assay with SK-MEL-2 melanoma; 97.1% with EKVX NSCLC. Besides, the growth was 99.5% with SN12C renal; 84.3% with UO-31 renal; 98.7% with TK-10 renal; 102% in the assay with ACHN renal; 91.3% with CAKI-1 renal; 97.1% in the assay with CCRF-CEM leukemia. Moreover, in the assay with MOLT-4 leukemia, the growth is 104%.
On to `CNCCn1c(=O)c2cc(OC)c(OC)cc2c2ccc3cc4c(cc3c21)OCO4`, for which the growth was 17.3% in the assay on HCT-15 colon; 2.8% (active) with HT29 colon; -0.403% (active) in the assay on SNB-75 CNS; 8.32% (active) in the assay on SNB-19 CNS; 5.74% (active) with U251 CNS; 8.41% (active) with PC-3 prostate. Also, the growth is -60.7% (active) in the assay on SK-MEL-5 melanoma; -79.7% (active) in the assay with UACC-62 melanoma; -46.1% (active) in the assay on LOX IMVI melanoma; -34.2% (active) in the assay on SK-MEL-28 melanoma; -76.1% (active) in the assay on SK-MEL-2 melanoma; -6.68% (active) in the assay on EKVX NSCLC. Also, the growth with SN12C renal is 2.31% (active); with UO-31 renal, -66.4% (active); in the assay with TK-10 renal it was -68.9% (active); in the assay with ACHN renal it was -76% (active); with CAKI-1 renal it was -84.9% (active); in the assay on CCRF-CEM leukemia, -1.64% (active). Besides, the growth in the assay with MOLT-4 leukemia was -10.3% (active).
Regarding `CCSCC1CC(O)(c2ccccc2)CC(c2ccc(F)cc2)O1` (configuration not stated), the growth with HCT-15 colon is 17.4%; with HT29 colon it was 2.51% (active); in the assay on SNB-75 CNS, 33.1%; with SNB-19 CNS, 36.1%; with U251 CNS, 20.8%; in the assay on PC-3 prostate, 9.83% (active). Moreover, the growth was -36% (active) in the assay on SK-MEL-5 melanoma; 29.2% in the assay on UACC-62 melanoma; 4.29% (active) with LOX IMVI melanoma; 26.9% in the assay with SK-MEL-28 melanoma; 4.62% (active) in the assay with SK-MEL-2 melanoma; 15.2% in the assay on EKVX NSCLC. For the same molecule, the growth in the assay on SN12C renal was -68.9% (active); with UO-31 renal it was 28.6%; in the assay with TK-10 renal, 21.9%; in the assay with ACHN renal, 3.1% (active); with CAKI-1 renal it was -25.2% (active); with CCRF-CEM leukemia, 22.9%. In the assay with MOLT-4 leukemia, the growth is -11.9% (active).
`CCCCCCNC(=O)Nc1ccc2cc3ccc(NC(=O)NCCCCCC)cc3nc2c1`: the growth in the assay on HCT-15 colon was 88.7%; in the assay on HT29 colon, 20.2%; in the assay on SNB-75 CNS, -16.3% (active); with SNB-19 CNS, -47.9% (active); in the assay on U251 CNS it was -89.1% (active); in the assay with PC-3 prostate, 21.5%. Moreover, the growth is 3.38% (active) in the assay with SK-MEL-5 melanoma; -79% (active) in the assay with UACC-62 melanoma; -79.7% (active) with LOX IMVI melanoma; -65.4% (active) in the assay with SK-MEL-28 melanoma; 11.3% in the assay with SK-MEL-2 melanoma; 48.7% in the assay with EKVX NSCLC. Also, the growth in the assay on SN12C renal is -72.7% (active); in the assay with UO-31 renal, 94.2%; in the assay with TK-10 renal it was 97.8%; in the assay with ACHN renal, 96.7%; with CAKI-1 renal it was 71.4%; in the assay on CCRF-CEM leukemia, 0.631% (active). Also, the growth in the assay with MOLT-4 leukemia was -45% (active).
On to `O=C(/C=C(/C=C/c1csc2ccccc12)OB(F)F)/C=C/c1csc2ccccc12`, for which the growth in the assay with HCT-15 colon is 11.4%; with HT29 colon, 15.7%; with SNB-75 CNS, 16.5%; in the assay with SNB-19 CNS, 48.2%; with U251 CNS, 17.1%; in the assay with PC-3 prostate, 20.3%. Also, the growth with SK-MEL-5 melanoma is 31.5%; in the assay with UACC-62 melanoma, 6.2% (active); in the assay on LOX IMVI melanoma, -3.05% (active); in the assay on SK-MEL-28 melanoma it was 4.8% (active); in the assay with SK-MEL-2 melanoma, 73.1%; with EKVX NSCLC, 23.7%. The growth in the assay with SN12C renal is -9.88% (active); with UO-31 renal, -5.1% (active); in the assay with TK-10 renal it was 23.7%; in the assay with ACHN renal it was 7.13% (active); in the assay with CAKI-1 renal, 10.1%; with CCRF-CEM leukemia, -20.5% (active). For the same molecule, the growth with MOLT-4 leukemia was -18.6% (active).
For the molecule `COc1cc2oc(-c3cccc(C(=O)Nc4ccc(Br)cc4)c3)cc(=O)c2c(OC)c1OC`, the growth with HCT-15 colon is 40.2%; in the assay on HT29 colon, 39.5%; in the assay with SNB-75 CNS, 81.7%; with SNB-19 CNS, 80.9%; in the assay with U251 CNS, 65.7%; in the assay on PC-3 prostate it was 53.1%. Also, the growth in the assay with SK-MEL-5 melanoma is 56.3%; in the assay with UACC-62 melanoma, 63.7%; in the assay with LOX IMVI melanoma, -20.9% (active); with SK-MEL-28 melanoma it was 35.7%; in the assay with SK-MEL-2 melanoma, 71.2%; with EKVX NSCLC it was 60%. Besides, the growth in the assay with SN12C renal is 50.9%; with UO-31 renal, 55.7%; with TK-10 renal, 62.5%; in the assay with ACHN renal it was 72.5%; in the assay with CAKI-1 renal, 20.6%; with CCRF-CEM leukemia, 41.9%. Moreover, the growth in the assay with MOLT-4 leukemia is 49.5%.
As to `O=S(=O)(NCCNc1nccc(-c2c(-c3cccc(F)c3)nc3sccn23)n1)c1ccc(Cl)cc1`, the growth is 31.8% in the assay with HCT-15 colon; 36% with HT29 colon; 78.9% in the assay with SNB-75 CNS; 66.5% with SNB-19 CNS; 55.2% in the assay on U251 CNS; 56.9% with PC-3 prostate. In addition, the growth with SK-MEL-5 melanoma is 36.5%; in the assay with UACC-62 melanoma, 44.3%; with LOX IMVI melanoma, 43.7%; with SK-MEL-28 melanoma, 74.7%; in the assay with SK-MEL-2 melanoma it was 79.8%; in the assay on EKVX NSCLC, 66.3%. Besides, the growth in the assay with SN12C renal is 48.7%; with UO-31 renal it was 23.8%; in the assay on TK-10 renal it was 88.5%; in the assay with ACHN renal, 35.7%; in the assay with CAKI-1 renal it was 41.1%; in the assay on CCRF-CEM leukemia, 50.4%. Moreover, the growth in the assay on MOLT-4 leukemia was 46.8%.
With `CC(C)(C)c1cc(/C=N/NC(=O)c2ccccc2NC(=O)c2cccs2)c(O)c(C(C)(C)C)c1`, the growth was 17.1% in the assay on HCT-15 colon; 25.3% with HT29 colon; 34.9% with SNB-75 CNS; 40.6% in the assay with SNB-19 CNS; 13.8% in the assay on U251 CNS; 30.3% in the assay on PC-3 prostate. The growth in the assay with SK-MEL-5 melanoma is 22.9%; in the assay on UACC-62 melanoma, 13.1%; in the assay with LOX IMVI melanoma, -34.2% (active); in the assay with SK-MEL-28 melanoma, 51.5%; in the assay on SK-MEL-2 melanoma it was 36.9%; in the assay on EKVX NSCLC it was 35%. The growth in the assay with SN12C renal is 40.6%; in the assay with UO-31 renal it was 10.7%; in the assay on TK-10 renal it was 28.8%; with ACHN renal, 21.9%; in the assay on CAKI-1 renal it was 19.8%; in the assay on CCRF-CEM leukemia, 4.59% (active). Besides, the growth with MOLT-4 leukemia is 16.5%.
